# “And” between values parts separate entries of the source, which are not always exact repeats. Identical values can stand only once. Results filed as inconclusive are left out. A number with no mark means an inactive call. The source made the active and inactive calls. The call rests on the fitted dose curve; in most records, active means well fitted cell-killing curve with a large enough effect; inconclusive means small, poorly fitted or top-dose-only effect; inactive means flat fitted curve, though single readings scatter. Numbered stars: 1 amine (or outer) side, 2 acyl side, 3 side chain; on linkers, the order of the positions; unused ones are H or OH. Bridge positions count the residues as written; N and C are the ends. Square brackets hold non-standard residues; d marks the D form. Peptide text beside a SMILES is read from it. I, II: the chains in the order shown. Actinocin(9to1) = Cc1c2oc3c(C)ccc(C(=O)[*:1])c3nc-2c(C(=O)[*:2])c(N)c1=O; NMeV = CN[CH](C(=O)O)C(C)C; Sar = CNCC(=O)O
# Test: Cellular viability qHTS for adrenocortical cancer (ACC) cell line SW-13 (AID 1963989); further: nearly all actives have a fitted effect of over 65% in size;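 on activity (max response): cells grown in serum-free medium with ITS supplement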
# Conditions: SW-13 ACC cells viability, CellTiter-Glo, 48 h; activity (max response): hits give low values
# Text: PI: Naris Nilubol, MD Surgical Oncology Program, National Cancer Institute (NCI) National Institute of Health (NIH), Bethesda, Maryland Adrenocortical cancer (ACC) is a rare malignancy with poor survival outcomes and few treatment options. Currently, mitotane is the only FDA-approved therapy for ACC. Although adjuvant radiation therapy is rarely utilized, it has the potential to improve survival in select cases. Through a quantitative high-throughput drug screen (qHTS), we identified auranofin (AF), a thioredoxin reductase (TXNRD) inhibitor, as a promising candidate drug. This study aims to evaluate whether AF can enhance the efficacy of radiation therapy in the treatment of ACC. Two human ACC cell lines, SW-13 and NCI-H295R, were screened using the National Center for Advancing Translational Sciences (NCATS) Pharmaceutical Collection (NPC) and the Mechanism Interrogation PlatE (MIPE) library (~4,991 compounds). CellTiter-Glo (Cat # G7570, Promega, Madison, WI) was utilized to measure cell viability. Described herein are the results of the corresponding viability assay.
# PROTOCOL TABLE (as described by Inglese J, Shamu CE and Guy RK. 2007) SEQUENCE No. (e.g., 1, 2, 3, etc.); […] (e.g., Cells, Incubation, Reagent, etc.); VALUE; DESCRIPTION. 1; Cells; 5 uL; white, solid-bottom, 1536-well tissue-culture treated plates. 2; Time; overnight culture at 37C with 5% CO2. 3; Compounds and control; 23 nL; Kalypsis pin tool (Wako USA) equipped with a 1536-well pin head to transfer to the assay plates. 4; Time; 48 hours; 37C with 5% CO2. 5; Reagent; 4 uL; CellTiter-Glo luminescent substrate mix. 6; Time; 20 min at room temperature. 7; Detection; Luminescence; ViewLux plate reader NOTES (numbers refer to Sequence numbers above) 1. SW13 cells were harvested from a T175 flask and resuspended in ITS-supplemented DMEM serum-free medium at a concentration of 300 000 cells/mL. Then 5 uL of resuspended cells were dispensed into each well of white, solid-bottom, 1536-well tissue-culture-treated plates using a multidrop combi dispenser. The plates were covered with stainless steel gasket lids. 2-3. The plates were cultured overnight at 37C with 5% CO2. Twenty-three nL of compounds (eight selected concentrations from the NPC / MIPE) or positive control (10 mM stock of bortezomib) in DMSO was transferred to each well of the assay plate using a pin tool (Kalypsys, San Diego, CA, USA). The final concentration of the compounds in the 5 uL assay volume ranged from 0.5 nM to 46 uM. 4-6. After 48 hours of incubation at 37C and 5% CO2, 4 uL of CellTilter-Glo luminescent substrate mix (Promega, Madison, WI, USA) was added to each well. Then the plates were incubated for 20 minutes at room temperature. 7. After incubation, luminescence was measured using a ViewLux plate reader (PerkinElmer, Waltham, MA, USA) with a clear filter was used to measure the number of metabolically competent cells. To determine compound activity in the qHTS assay, the titration-response data for each sample was plotted and modeled by a four-parameter logistic fit yielding IC50 and efficacy (maximal response) values. […] REFERENCES: Inglese J, Shamu CE and Guy RK, Reporting data from high throughput screening of small molecule libraries, Nature Chemical Biology, 2007, 3(8): 438-441. doi.org/10.1038/nchembio0807-438.
# On the % scale 0 is the no-effect control and ±100 the full control effect.
Compound,activity (max response),Potency
O=C(NCCc1c[nH]c2ccccc12)c1cccnc1,-4.89%,–
O=C(/C=C/c1ccccc1)OCc1ccccc1,5.62%,–
Cc1ccc(-c2ccc3ncc4c(c3n2)n(C2CCN(C(=O)[C@H](C)O)CC2)c(=O)n4C)cn1,–,0.794 µM (active)
CN(N=O)C(=O)N[C@@H]1[C@@H](O)[C@H](O)[C@@H](CO)O[C@@H]1O,0.228% and 12.5%,–
O=C(NO)c1cnc(NC2(c3ccccc3)CC2)nc1,–,10 µM (active)
Cc1nn(C)c2c1C(c1ccc(C(F)(F)F)cc1)C(C#N)=C(N)O2 (stereo not given),-18.7%,–
COC(=O)CCCCC(CCSS/C(CCO)=C(\C)N(C=O)Cc1cnc(C)nc1N)SC(C)=O (stereo not given),8.22%,–
Cc1onc(-c2c(Cl)cccc2Cl)c1C(=O)Cl,17.1%,–
O=C(O)c1ccc(CN2CCC(CN[C@@H]3C[C@H]3c3ccccc3)CC2)cc1,7.26%,–
CC(C)C(=O)c1c(C(C)C)nn2ccccc12,11.5%,–
COc1cc(NS(C)(=O)=O)ccc1Nc1c2ccccc2nc2ccccc12,–,5.62 µM (active)
CC(C)OC(=O)[C@H](C)N[P@](=O)(OC[C@H]1O[C@@H](n2ccc(=O)[nH]c2=O)[C@](C)(F)[C@@H]1O)Oc1ccccc1,–,3.98 µM (active)
CN(C)CCOC(C)(c1ccccc1)c1ccccn1 (stereo not given),14.2%,–
CC(N)C12CC3CC(CC(C3)C1)C2 (stereo not given),-5.6% and -7.27%,–
Nc1ccc(S(=O)(=O)Nc2ccccc2)cc1,5.64%,–
COc1ccc2c(c1)CCCC2=O,14.4%,–
"Cc1c2oc3c(C)ccc(C(=O)NC4C(=O)NC(C(C)C)C(=O)N5CCCC5C(=O)N(C)CC(=O)N(C)C(C(C)C)C(=O)OC4C)c3nc-2c(C(=O)NC2C(=O)NC(C(C)C)C(=O)N3CCCC3C(=O)N(C)CC(=O)N(C)C(C(C)C)C(=O)OC2C)c(N)c1=O (stereo not given) (I: TVP[Sar][NMeV] / II: TVP[Sar][NMeV]; ester I:1-I:C, II:1-II:C; linker I:N-II:N via Actinocin(9to1); configuration not given here)",–,0.009 µM (active)
CN(C)c1cccc(-c2c3c(=O)n(-c4ccccc4Cl)[nH]c3cc(=O)n2C)c1,-1.86%,–
C[C@@H](O)[C@H]1C(=O)N2C(C(=O)O)=C(S[C@@H]3CN[C@H](CNS(N)(=O)=O)C3)[C@H](C)[C@H]12,7.35%,–
COCCNc1cc(NC(=O)N2CCCc3cc(CN4CCN(C)CC4=O)c(C=O)nc32)ncc1C#N,-2.64%,–

Compound,activity (max response),Potency
C=CC(=O)N1C[C@H](Nc2ncnc3[nH]ccc23)CC[C@@H]1C,-23.7%,–
C[C@@H](Oc1cc(-c2cnn(C3CCNCC3)c2)cnc1N)c1c(Cl)ccc(F)c1Cl,–,3.55 µM (active)
C[C@@H](Nc1cc(F)cc(F)c1)c1cc(C(=O)N(C)C)cc2c(=O)cc(N3CCOCC3)oc12,-10.8%,–
C=CCc1cccc(/C=N/NC(=O)CN2CCN(Cc3ccccc3)CC2)c1O,–,8.91 µM (active)
Nc1ccc(S(=O)(=O)c2ccc(N)cc2)cc1,8.46%,–
C[C@H]1O[C@@H](O[C@H]2CC[C@@]3(C)[C@H](CC[C@@H]4[C@@H]3C[C@@H](O)[C@]3(C)[C@@H](C5=CC(=O)OC5)CC[C@]43O)C2)C[C@H](O)[C@@H]1O[C@H]1C[C@H](O)[C@H](O[C@H]2C[C@H](O)[C@H](O[C@@H]3O[C@H](CO)[C@@H](O)[C@H](O)[C@H]3O)[C@@H](C)O2)[C@@H](C)O1,–,0.082 µM (active)
O=C1c2c(O)ccc(O)c2C(=O)c2c(NCCNCCO)ccc(NCCNCCO)c21,–,1.16 µM (active) and 2.51 µM (active)
COC(=O)Nc1nc2ccc(S(=O)c3ccccc3)cc2[nH]1 (stereo not given),–,8.91 µM (active) and 259 nM (active)
CN(C)C(=O)Oc1ccc[n+](C)c1,13.3%,–
O=C(O)CCCCC(CCSCc1ccccc1)SCc1ccccc1 (stereo not given),-7.05%,–
CN(C)CCc1c[nH]c2ccc(CS(=O)(=O)N3CCCC3)cc12,-4.49% and 5.74%,–
C/C=C(/C(=C/C)c1ccc(O)cc1)c1ccc(O)cc1,–,14.1 µM (active)
CN(C)CCNC(=O)COc1c2cccc1Cc1cccc(c1OCC(=O)NCCN(C)C)Cc1cccc(c1OCC(=O)NCCN(C)C)Cc1cccc(c1OCC(=O)NCCN(C)C)C2,14.5%,–
O=c1cc(CO)occ1O,13.4%,–
NC(CSCC(=O)O)C(=O)O (stereo not given),-12%,–
CN1CCN(c2ccc3nc(-c4c(N)c5c(F)cccc5[nH]c4=O)[nH]c3c2)CC1,–,15.8 µM (active)
CC1=C2[N-][C@H]([C@H](CC(N)=O)[C@@]2(C)CCC(=O)NC[C@@H](C)OP(=O)([O-])O[C@H]2[C@@H](O)[C@@H](n3cnc4cc(C)c(C)cc43)O[C@@H]2CO)[C@]2(C)N=C(C(C)=C3N=C(C=C4N=C1[C@@H](CCC(N)=O)C4(C)C)[C@@H](CCC(N)=O)[C@]3(C)CC(N)=O)[C@@H](CCC(N)=O)[C@]2(C)CC(N)=O.O.[Co+2],-17.2%,–
CC1CN(c2cc3c(cc2F)c(=O)c(C(=O)O)cn3-c2ccc(F)cc2F)CCN1 (stereo not given),-5.86%,–
O=P(O)(O)C(O)(Cn1ccnc1)P(=O)(O)O,-1.67%,–
C#C[C@]1(O)CC[C@H]2[C@@H]3CCC4=CC(=O)CC[C@@H]4[C@H]3CC[C@@]21C,2.7%,–
